Screening data as filed in PubChem BioAssay.
PfHsp40 yeast = restores yeast growth despite PfHsp40 toxicity; actives 0.68% (n = 340,000); S. cerevisiae expressing PfHsp40, growth rescue, ATP luminescence; growth rescue, % at 12.5 µM; in the data active = growth rescue above about 28%, passing the limit was not always enough; inconclusive = no clear call, values can overlap the other calls;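 also: yeast W303a lacking pdr1 and pdr3 grown in galactose medium; growth measured after three days at 30 °C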
RN4220 kill = S. aureus RN4220 growth inhibition; inhibition, % (no concentration beside the values); actives 0.33% (n = 330,000); OD600, 16 h; in the data active = inhibition above about 85%
Mtb bLac sens = beta-lactam sensitization of Mtb H37Rv | M. tuberculosis H37Rv growth with meropenem, percent inhibition | inhibition, % at 25 µM | actives 0.27% (n = 330,000) | AID 434955; call rule not given here;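 also: growth measured after seven days incubation then overnight dye step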
Sa ugtP lethal = compounds lethal to S. aureus RN4220 ugtP deletion mutant; OD600 growth, 16 h; growth inhibition, % (concentration not given with the values); actives 0.54% (n = 330,000); in the data active = growth inhibition above about 68%
Vc quorum ag = inducers of Vibrio cholerae quorum light production without autoinducers; actives 0.16% (n = 350,000); activation, % at 18.7 µM; V. cholerae BH1578 lux reporter, luminescence, 6 h; in the data active = activation mostly above about 9.7%, no sharp cut-off; inconclusive = no clear call, values can overlap the other calls; inactive = mostly below about 3.7%
Each line names hits and unclear results; the compound was inactive in the other large screens. Most compounds without a hit are left out; they make up all but 1.2% or so of the library.

O=C(COC(=O)C1CC1)Nc1ccc(Oc2ccccc2)cc1	none
COc1ccc(-n2nc(C#N)c(Cl)cc2=O)cc1	PfHsp40 yeast 189.7 (no result: Mtb bLac sens)
Cc1cc(C)cc(Oc2ccccc2C=NO)c1	Sa ugtP lethal 87 (no result: PfHsp40 yeast, Mtb bLac sens, Vc quorum ag)
COC(=O)c1ccccc1NC(=O)C(C)Oc1ccccc1 (stereo unspecified)	none
O=C(NN=Cc1cc(Cl)ccc1O)c1ccc(Br)cc1	Sa ugtP lethal 89.9 (no result: PfHsp40 yeast, Mtb bLac sens, Vc quorum ag)
O=C(c1ccccc1)c1cc([N+](=O)[O-])ccc1N1CCOCC1	none
COc1ccc(/C=C/C(=O)c2ccc(O)cc2)cc1COc1ccc(F)cc1	Sa ugtP lethal 87.0
CC1CCN(c2nc(-c3ccncc3)nc3ccccc23)CC1	PfHsp40 yeast 282
CC(NC(=O)CN1C(=O)NC2(CCCC2)C1=O)c1ccc(Cl)cc1Cl (stereo unspecified)	PfHsp40 yeast 61 (no result: Vc quorum ag)
COc1ccc(C2/C=C\CN(C(=O)Nc3ccc(C(F)(F)F)cc3)CC(=O)N2Cc2ccc(F)cc2)cc1 (stereo unspecified)	PfHsp40 yeast 93 (no result: RN4220 kill, Sa ugtP lethal)
c1ccc(-c2nc(-c3cccs3)[nH]c2-c2ccccc2)cc1	none
COc1cccc(C(NC(C)=O)c2ccc3cccnc3c2O)c1 (stereo unspecified)	PfHsp40 yeast inconclusive (no result: RN4220 kill, Sa ugtP lethal)
CC(=NNc1c([N+](=O)[O-])c(C)nn1C)c1ccc(F)cc1F	none (no result: PfHsp40 yeast, Mtb bLac sens, Vc quorum ag)
CC(=O)Nc1ccc(C(=O)N2CCCc3ccccc32)cc1	none
COC(=O)C1=C(c2ccc(Cl)c(C(F)(F)F)c2)CC2CCC1N2C(=O)NC1CCCCC1 (stereo unspecified)	none (no result: PfHsp40 yeast, Mtb bLac sens, Vc quorum ag)
CC1CCN(S(=O)(=O)c2ccc(C(=O)NNC(=O)C3CC3)cc2)CC1	PfHsp40 yeast 124
O=C1c2ccccc2NC(c2ccc(-c3ccc(C(F)(F)F)cc3)o2)N1O (stereo unspecified)	PfHsp40 yeast 279
CC1Oc2ccccc2C=C1/C=N/Nc1ccc(C(=O)O)cc1 (stereo unspecified)	PfHsp40 yeast 342 (no result: RN4220 kill, Sa ugtP lethal)
C/C(=N\Nc1nc2ccccc2s1)c1ccc(Br)s1	PfHsp40 yeast 145 (no result: RN4220 kill, Sa ugtP lethal)
O=C(NC(=S)N(Cc1ccccc1)Cc1ccccc1)c1ccccc1F	RN4220 kill 95, Sa ugtP lethal 94
O=C(NC(=S)Nc1nc2c(s1)CSc1ccccc1-2)c1ccccc1	Sa ugtP lethal 83.5 (no result: Mtb bLac sens)
CCN1CCN(c2ccc(S(=O)(=O)N3CCCCC3)cc2NC(=O)c2ccc([N+](=O)[O-])o2)CC1	none
O=C1/C(=C/c2cccs2)SC(=S)N1NS(=O)(=O)c1ccccc1	PfHsp40 yeast 222
NS(=O)(=O)c1ccc(NC(=S)NC2CCCCC2)cc1	none
O=C1C=C(c2cccs2)C[C@H](c2ccccc2)[C@H]1n1nnc([N+](=O)[O-])n1	Sa ugtP lethal 98
O=C(CNC(=O)c1cccc(F)c1)NN=Cc1cccnc1	none (no result: PfHsp40 yeast, Mtb bLac sens, Vc quorum ag)
Cc1cc(N/N=C/c2ccc(O)c(C)c2O)nc(-c2ccccc2O)n1	PfHsp40 yeast 73 (no result: RN4220 kill, Sa ugtP lethal)
Cc1ccc(C=NNc2ccc([N+](=O)[O-])cn2)cc1	PfHsp40 yeast 36 (no result: Mtb bLac sens, Vc quorum ag)
Cc1ccc2c(c1)C1C(CO2)C(c2ccccc2)[C@]2(C)C(=O)Nc3cc(Cl)ccc3C(=O)N12 (stereo partly specified)	none (no result: PfHsp40 yeast, Mtb bLac sens, Vc quorum ag)
COC(=O)[C@H](CCSC)NC(=O)c1cc2c(cn1)[nH]c1ccccc12	none
Oc1ccc(C=NNc2nccnc2Cl)cc1	none (no result: PfHsp40 yeast, Mtb bLac sens, Vc quorum ag)
CC1(C(=O)NN=Cc2ccc([N+](=O)[O-])o2)CC1(Br)Br (stereo unspecified)	Sa ugtP lethal 89 (no result: PfHsp40 yeast, Mtb bLac sens, Vc quorum ag)
Cc1cccc(Nc2nnc(-c3ccc(C(=O)N4C[C@H]5C[C@H](C4)c4cccc(=O)n4C5)cc3)c3ccccc23)c1	PfHsp40 yeast 84
O=S(=O)(Nc1ccccc1O)c1ccc(-c2ccccc2)cc1	none
CC1COC(=O)C(NC(=O)OCC2c3ccccc3-c3ccccc32)CC=CCC(CC(=O)NC(CO)Cc2ccccc2)C(=O)N1 (stereo unspecified)	none (no result: PfHsp40 yeast, Mtb bLac sens, Vc quorum ag)
CC(C)CC(NC(=O)c1[nH]cnc1C(=O)Nc1ccc(Cl)cc1)C(=O)OC(C)(C)C (stereo unspecified)	none (no result: PfHsp40 yeast, Mtb bLac sens, Vc quorum ag)
Cc1cccc2sc(NNC(=O)c3ccc(S(=O)(=O)N4CCc5ccccc5C4)cc3)nc12	PfHsp40 yeast 410
Cc1c(CC(=O)N[C@@H](C)C(=O)O)c(=O)oc2cc3occ(-c4ccccc4)c3cc12	none
CC(C)CC(N)c1cn(C(Cc2cc3ccccc3[nH]2)C(=O)N2CCNCC2)nn1 (stereo unspecified)	none (no result: PfHsp40 yeast, Mtb bLac sens, Vc quorum ag)
N#CCCCC#Cc1ccc2c(c1)COc1c3ccccc3nn1-2	PfHsp40 yeast 124
O=C(CSc1nc2ccccc2[nH]1)NN=C/C=C\c1ccccc1[N+](=O)[O-]	RN4220 kill 98, Sa ugtP lethal 97 (no result: PfHsp40 yeast, Mtb bLac sens, Vc quorum ag)
Cc1ccc(NS(=O)(=O)c2ccc3c(c2)NC(=O)CCS3)c(Br)c1	RN4220 kill 98, Sa ugtP lethal 96
COc1ccc(-c2cc3c(=O)n(CC(=O)NCc4cccnc4)ncn3n2)cc1	none
COc1ccc(/C=C2\SC(=S)N(NS(=O)(=O)c3ccccc3)C2=O)c(OC)c1	Sa ugtP lethal 91
COc1ccccc1C(=O)NNC1=C(C(=O)C(F)(F)F)CCC1	RN4220 kill 100.6, Sa ugtP lethal 99.0
Oc1cccc(C(Nc2nccs2)c2ccc3cccnc3c2O)c1 (stereo unspecified)	PfHsp40 yeast 215
CC(C)N(Cc1ccccc1)C(=S)NCc1ccccc1	none
CCOC(=O)C1(C(C)(C)CC)CC(CSc2nc3ccccc3[nH]2)OC1=O (stereo unspecified)	PfHsp40 yeast 69.2
Oc1cccc(-c2nc3ccc4ccccc4c3c3c2CCC3)c1	Sa ugtP lethal 99.7
COc1ccccc1/C=C\C=NNC(=O)CCn1nnc2ccccc21	none (no result: PfHsp40 yeast, Mtb bLac sens, Vc quorum ag)
